Only a selection was taken, and hits are over-represented in it overall.
Shiga inhibitor: inhibitors of Shiga toxin in Vero cells. inhibition, % at 38.7 µM. Vero cells, Shiga toxin protein synthesis inhibition reporter. hit rate 9.2% among 290,000. AID 2315; in the data active = inhibition mostly above about 28%, no sharp cut-off; inactive = mostly below about 43%; also: 0% is about no effect
Sm TGR inh: blocks Schistosoma mansoni thioredoxin glutathione reductase | Potency, µM (highest dose often 114 µM), for the others: top-dose activity change, negative = inhibition, actives largely listed as inhibitors | Q962Y6 | purified TGR, DTNB reduction, TNB absorbance 405 nm | AID 485364 | hit rate 3% among 360,000; also: potency is read from the fitted curve at half-maximal effect; % is scaled to controls: 0 for no effect and ±100 for the full control effect; nearly all actives have a fitted effect of over 60% in size
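Kinetic colorimetric format: TGR-catalysed, NADPH-driven DTNB reduction monitored via TNB absorbance. Enzyme dispensed at 20 nM; compound exposure 15 min at room temperature before reaction start.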
CHX counter: affects cycloheximide protein synthesis inhibition readout, counter-screen; cell reporter, cycloheximide protein synthesis inhibition counterscreen; max response, %; AID 2314; hit rate 12% among 300,000; in the data active = max response mostly above about 13%, no sharp cut-off; inactive = mostly below about 14%; also: read at 38.3 µM for the half of the compounds with a filed dose; 0% is about no effect
Giardia FBPA inh-1: blocks Giardia fructose-bisphosphate aldolase activity. hit rate 0.71% among 290,000. Potency, µM (doses to about 59.6 µM), for the others: at the highest dose activity, negative = inhibition, most hits filed as inhibitors. purified Giardia FBPA. AID 2451; also: potency is read from the fitted curve at half-maximal effect; % is scaled to controls: 0 for no effect and ±100 for the full control effect; nearly all actives have a fitted effect of over 55% in size
Target sequence (A8B2U2 whole entry, looked up): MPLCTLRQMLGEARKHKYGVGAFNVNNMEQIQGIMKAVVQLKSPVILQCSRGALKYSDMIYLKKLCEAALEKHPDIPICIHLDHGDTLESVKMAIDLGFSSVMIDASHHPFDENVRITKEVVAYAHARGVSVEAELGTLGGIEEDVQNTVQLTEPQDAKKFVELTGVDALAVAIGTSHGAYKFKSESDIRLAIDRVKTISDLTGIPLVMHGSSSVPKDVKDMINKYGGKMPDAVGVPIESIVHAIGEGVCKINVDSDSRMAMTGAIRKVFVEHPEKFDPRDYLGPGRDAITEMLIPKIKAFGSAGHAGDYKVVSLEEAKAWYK
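Giardia FBPA (40 nM reagent) was preincubated 10 min at RT with compound (up to 57.5 uM final), then substrate plus GAPDH/TPI/NAD/arsenate coupling system with diaphorase/resazurin was added; resorufin fluorescence (525/598 nm) was read after 20 min.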
Tb PYK inh: inhibitors of Trypanosoma brucei pyruvate kinase; AID 624173; Potency, µM (titrated, usually from 76.8 µM), without a hit: at the highest dose activity, negative = inhibition, hits mostly inhibitors; TbPYK enzyme, Kinase-Glo Plus ATP luminescence, 45 min; hit rate 0.12% among 410,000; also: potency is read from the fitted curve at half-maximal effect; % is scaled to controls: 0 for no effect and ±100 for the full control effect; nearly all actives have a fitted effect of over 50% in size
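Luminescent Kinase-Glo Plus end-point after 45 min room-temperature reaction of T. brucei pyruvate kinase started with 130 uM ADP (final). Buffer TEA 50 mM pH 7.2 with KCl, MgCl2, BSA, Tween-20; titration-based qHTS with fitted concentration-effect curves.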
LmPK inhibitor: inhibitors of Leishmania mexicana pyruvate kinase. hit rate 0.37% among 290,000. AID 1721. purified LmPK, Kinase-Glo ATP luminescence, 1 h. Potency, µM (doses to about 57.5 µM), without a hit: at the highest dose activity change, negative = inhibition, usual class: inhibitors; also: potency is read from the fitted curve at half-maximal effect; % is scaled to controls: 0 for no effect and ±100 for the full control effect
Target sequence (Q27686 whole entry, looked up): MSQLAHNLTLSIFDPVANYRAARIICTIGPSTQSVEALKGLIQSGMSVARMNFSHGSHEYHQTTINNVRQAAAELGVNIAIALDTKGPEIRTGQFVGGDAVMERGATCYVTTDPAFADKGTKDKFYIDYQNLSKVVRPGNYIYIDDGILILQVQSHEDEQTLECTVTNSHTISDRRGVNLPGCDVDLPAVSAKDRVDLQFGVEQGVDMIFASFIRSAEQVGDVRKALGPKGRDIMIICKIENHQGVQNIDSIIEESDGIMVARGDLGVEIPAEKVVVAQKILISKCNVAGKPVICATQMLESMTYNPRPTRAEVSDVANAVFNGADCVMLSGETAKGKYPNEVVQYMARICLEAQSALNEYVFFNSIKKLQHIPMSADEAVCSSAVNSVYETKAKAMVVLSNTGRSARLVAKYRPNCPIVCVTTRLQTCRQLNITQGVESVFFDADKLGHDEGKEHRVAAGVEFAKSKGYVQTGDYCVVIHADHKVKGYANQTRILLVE
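qHTS format; LmPK 0.1 nM; substrates PEP 0.5 mM and ADP 0.1 mM. One-hour room-temperature incubation, then coupled luciferase luminescence; 0.5 nM enzyme wells mark activation.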
Giardia growth: Giardia lamblia growth inhibition; Giardia lamblia trophozoite growth inhibition; Potency, µM (series often up to 57.5 µM), for the others: at the top dose activity change, negative = inhibition, actives largely listed as inhibitors; hit rate 5% among 1,500; AID 2785; shares compounds with Giardia FBPA inh-1;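 also: potency is read from the fitted curve at half-maximal effect; trophozoites exposed to compound for 48 h at 37 °C; % is scaled to controls: 0 for no effect and ±100 for the full control effect; nearly all actives have a fitted effect of over 70% in size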
Mammal cell tox: mammalian cytotoxicity of Giardia aldolase inhibitor hits | shares compounds with Giardia FBPA inh-1 | mammalian cell viability counter-screen, qHTS | Potency, µM (top dose mostly 57.5 µM), for the others: at the top dose viability change, negative = toxicity, actives largely listed as inhibitors | hit rate 4% among 1,500;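 also: Chinese hamster ovary cells used as mammalian cytotoxicity surrogate; viability measured as cellular ATP by luminescence; potency is read from the fitted curve at half-maximal effect; compound exposure lasted 48 h before reading; % is scaled to controls: 0 for no effect and ±100 for the full control effect; nearly all actives have a fitted effect of over 60% in size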
Giardia FBPA inh-2: confirmation of Giardia fructose-bisphosphate aldolase inhibitors; shares compounds with Giardia FBPA inh-1; purified Giardia aldolase enzyme activity, qHTS; Potency, µM (titrated, usually from 57.5 µM), for inactives: at the top dose activity change, negative = inhibition, usual class: inhibitors; hit rate 5% among 1,500; also: potency is read from the fitted curve at half-maximal effect; % is scaled to controls: 0 for no effect and ±100 for the full control effect; nearly all actives have a fitted effect of over 45% in size
Rabbit FBPA inh: selectivity test for Giardia aldolase inhibitors: rabbit aldolase; shares compounds with Giardia FBPA inh-1; Rabbit muscle FBPA enzyme inhibition, selectivity counter-screen; Potency, µM (doses to about 57.5 µM), for inactives: at the highest dose activity, negative = inhibition, hits mostly inhibitors; hit rate 4% among 1,500; AID 2794; also: potency is read from the fitted curve at half-maximal effect; % is scaled to controls: 0 for no effect and ±100 for the full control effect; nearly all actives have a fitted effect of over 60% in size
GAPDH coupling: GAPDH inhibition flagged for Giardia aldolase hits. shares compounds with Giardia FBPA inh-1. GAPDH coupling enzyme counterscreen, biochemical, qHTS. Potency, µM (series often up to 57.5 µM), without a hit: top-dose activity change, negative = inhibition, hits mostly inhibitors. hit rate 6% among 1,500. AID 2795; also: potency is read from the fitted curve at half-maximal effect; % is scaled to controls: 0 for no effect and ±100 for the full control effect; nearly all actives have a fitted effect of over 55% in size
* hit, by the source's call; ? = inconclusive; · = no result shown; [ ] = another dose, or the depositor's remark. Unless noted, calls follow the shape of the dose curve; as a rule, active = well fitted curve in the direction sought with a large enough effect; inconclusive = small, poorly fitted or top-dose-only effect, or another doubt; inactive = no such curve, though single readings can be large; an effect the other way counts as inactive or inconclusive.

SMILES | Shiga inhibitor | Sm TGR inh | CHX counter | Giardia FBPA inh-1 | Tb PYK inh | LmPK inhibitor | Giardia growth | Mammal cell tox | Giardia FBPA inh-2 | Rabbit FBPA inh | GAPDH coupling
COC(=O)C[C@@H]1O[C@H]1[C@H](C)[C@@H](OC)C(C)C | · | · | · | 3%[12.9 µM] | · | · | · | · | · | · | ·
CC(C)C(=O)Nc1ccc(S(=O)(=O)N2CCC(c3nc4ccccc4[nH]3)CC2)cc1 | · | -5% | · | · | 8% | · | · | · | · | · | ·
COc1ccc(-c2nn(CCC(=O)O)cc2/C=N/NC(N)=S)cc1 | 7 | 17% | -1 | 16µM* | -6% | -1% | 3%[10.4 µM] | 18% | 1% | 2% | 11%
COc1cc(C=C2CCCC(=Cc3ccc(OCC4CO4)c(OC)c3)C2=O)ccc1OCC1CO1 (stereo not drawn) | · | · | · | · | 1% | · | · | · | · | · | ·
COc1ccc(CN2CCN(Cc3ccccc3OC)CC2)cc1 | -6 | 22% | -5 | 14µM* | 6% | -2% | -25% | -2% | 6% | 4% | 15%
CCc1ccc(OC(=O)CSc2nnc(-c3ccc(OC)c(OC)c3)o2)cc1 | · | -11% | · | · | -1% | · | · | · | · | · | ·
C=CCc1ccc(OCCCOc2ccc(C)c(C)c2)c(OC)c1 | -5 | -7% | -3 | -3% | -3% | 0% | · | · | · | · | ·
O=C(Nc1ccc(F)cc1)Oc1ccc[nH]c1=O | 24* | ? | 16* | ? | 6% | -5% | 7%[38.3 µM] | -17% | 0.46µM* | ? | -30%
COCc1cc(=O)[nH]c(=S)[nH]1 | -9 | 4% | -2 | 4.5µM* | -7% | -2% | ? | -4% | 5% | 1% | 13%
O=c1oc(/C=C/c2ccco2)nc2sc3c(c12)CCC3 | -6 | -36% | 14 | 5% | -17% | -2% | · | · | · | · | ·
CSc1ccc(CNc2ncc(-c3cccc([N+](=O)[O-])c3)n2C)cc1 | -7 | -16% | -3 | 20µM* | 1% | -5% | ? | -9% | -3% | -3% | 7%
C=C(C(=O)c1ccccc1)C(c1ccccc1)C(C)C(=O)c1ccccc1 (stereo not drawn) | -5 | 7% | 7 | 2% | -5% | 1% | · | · | · | · | ·
CC(=O)N(C)c1ccc(NC(=S)Nc2ccccc2)cc1 | 12 | -32% | 1 | -9% | 4% | -1% | · | · | · | · | ·
Cc1cc(C)cc(C(=O)N2CC(=O)Nc3ccc(Br)cc3C2c2ccccc2)c1 (stereo not drawn) | · | 2% | · | · | -5% | · | · | · | · | · | ·
CC(C(=O)Nc1cccc([N+](=O)[O-])c1)[n+]1ccccc1 (stereo not drawn) | 12 | ? | 0 | 16µM* | 0% | 9% | ? | 8% | 5% | 0% | 17%
CCOC(=O)Cc1csc(NC(=O)CN2CCOCC2)n1 | -5 | ? | -1 | 14µM* | -1% | -3% | 0%[10.4 µM] | 1% | 4% | 5% | 15%
Cc1c(Br)c(=O)oc2c(Br)c(O)c(O)cc12 | -11 | -21% | -4 | ? | -4% | 4% | -5%[38.3 µM] | -20% | ? | ? | -5%
C=CCOC(=O)N[C@H](C[N+](=O)[O-])c1ccccc1 | · | · | · | -2% | · | · | · | · | · | · | ·
CCOc1ccc(NC(=S)NC(=O)c2cccnc2)c([N+](=O)[O-])c1 | 5 | 0% | 8 | 8.9µM* | 10% | 1% | 35µM* | 22% | 0% | -4% | -20%
CC(/C=C/c1ccco1)=N\NC(=O)C(O)c1ccccc1 (stereo not drawn) | 23 | ? | -2 | -4% | -16% | 0% | · | · | · | · | ·
Cc1ccc(Cl)cc1N1CCN(C(=O)c2ccc(NC(=O)c3nsc4ccccc34)cc2)CC1 | · | 0% | · | · | 3% | · | · | · | · | · | ·
C=CCC(NCc1ccccc1)c1ccc(OC)cc1 (stereo not drawn) | -8 | 2% | -2 | 14µM* | -18% | -1% | 19% | 4% | 3% | 8% | 8%
C1=CCC(CN2CCN(C3CCCCCC3)CC2)CC1 (stereo not drawn) | -4 | -8% | -2 | 14µM* | 26% | -9% | -10% | 6% | 1% | -2% | 0%
O=C(Nc1sc2c(c1C(=O)O)CCC2)c1ccc(F)cc1 | 37* | -7% | 8 | 14µM* | -3% | -25% | ? | -14% | -26% | ? | ?
Cc1ccc(S(=O)(=O)Nc2cc(C)cn(Cc3ccccc3)c2=O)cc1 | 12 | ? | -6 | 13µM* | -2% | 2% | ? | -13% | ? | ? | 32µM*
SMILES | Shiga inhibitor | Sm TGR inh | CHX counter | Giardia FBPA inh-1 | Tb PYK inh | LmPK inhibitor | Giardia growth | Mammal cell tox | Giardia FBPA inh-2 | Rabbit FBPA inh | GAPDH coupling
COc1ccc(-c2cc(=O)c3ccccc3o2)cc1OC | · | · | · | 7.9µM* | · | · | -24%[38.3 µM] | ? | ? | ? | -27%
Clc1ccc(Oc2nnnn2-c2ccccc2)cc1 | 27 | 7% | 15 | 3% | -17% | 0% | · | · | · | · | ·
Cn1ccnc1SCC(=O)c1ccc(C#N)cc1 | 23 | -5% | -4 | -27% | -7% | 0% | · | · | · | · | ·
Cc1cccc(N2C(=O)CC(Sc3ncn[nH]3)C2=O)c1 (stereo not drawn) | 18 | 7.1µM* | -3 | 20µM* | -16% | 15% | 22% | -3% | 10% | 8% | 13%
COc1ccc(CNc2ncc(-c3cccc([N+](=O)[O-])c3)n2C)c(OC)c1OC | -5 | -10% | -2 | 25µM* | 3% | 0% | ? | -12% | -4% | -4% | 4%
Cc1ccc(NS(=O)(=O)c2cc(-c3cc(C)no3)ccc2C(C)C)nc1 | -1 | -15% | 11 | 20µM* | -4% | -3% | -4% | 9% | ? | ? | ?
COc1ccc(C(=O)NC(=S)Nc2cccnc2)cc1Cl | -3 | ? | -3 | 10µM* | -6% | -3% | 8%[10.4 µM] | -2% | 7% | 1% | 6%
CCOC(=O)c1ccc(NC(=O)C(=O)NCC2CCCO2)cc1 (stereo not drawn) | 74 | 33% | 11 | · | -7% | 0% | · | · | · | · | ·
Cc1ccccc1CCNC(=O)c1ccc(NC(=O)N2CC(C)Sc3ccccc32)cc1 (stereo not drawn) | · | 1% | · | · | -5% | · | · | · | · | · | ·

Compound activity: PubChem BioAssay, National Center for Advancing Translational Sciences (NCATS)
